Tests used:
Conditions in all cases: concentration: 1 μM, replicates: in singlicate; n = 1
DDR2 = tested on: DDR2
DLK = tested on: T1, DLK
T1 construct: gene MAP3K12

DMPK2 = tested on: T2, DMPK2
T2 construct: gene CDC42BPG

DMPK = tested on: DMPK
DRAK1 = tested on: T3, DRAK1
T3 construct: gene STK17A

DRAK2 = tested on: T4, DRAK2
T4 construct: gene STK17B

DYRK1A = tested on: DYRK1A
DYRK1B = tested on: DYRK1B
DYRK2 = tested on: DYRK2
EGFR = tested on: EGFR
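Also: KINOMEscan kinase panel screen.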

Row | Structure (SMILES) | %Inh (DDR2) [%] | %Inh (DLK) [%] | %Inh (DMPK2) [%] | %Inh (DMPK) [%] | %Inh (DRAK1) [%] | %Inh (DRAK2) [%] | %Inh (DYRK1A) [%] | %Inh (DYRK1B) [%] | %Inh (DYRK2) [%] | %Inh (EGFR) [%]
1 | Cl.c1ccc(Cn2ncc3cc(Nc4ncnc5ccccc45)ccc32)cc1 [GW273749] | 0 | 12 | 61 | 0 | 79 | 0 | 16 | 8 | 16 | 100
2 | O=C(NCCCN1CCCC1=O)c1cnc(NCc2cc(Cl)ccc2Cl)nc1NC1CCNCC1 | 0 | 0 | 0 | 0 | 0 | 16 | 0 | 0 | 0 | 20
3 | CCc1nc(-c2cccc(C)c2)c(-c2ccnc(NC(=O)c3ccccc3)c2)s1 | 1 | 6 | 8 | 0 | 0 | 0 | 18 | 50 | 10 | 24
4 | Nc1nc(-c2ccccn2)c(-c2ccnc3ccccc23)s1 [GW548057] | 33 | 45 | 10 | 0 | 0 | 3 | 1 | 0 | 9 | 16
5 | Cn1ccc2ncnc(Oc3ccc(NC(=O)Nc4cccnc4)c(Cl)c3)c21 | 90.7 | 0 | 0 | 0 | 8 | 2 | 0 | 33 | 14 | 20
6 | C[C@@H]1CCN(C(=O)CO)C[C@@H]1N(C)c1ncnc2[nH]ccc12 | 0 | 0 | 0 | 8 | 3 | 13 | 0 | 0 | 0 | 1
7 | FC(F)(F)c1cc(Nc2nccc(-c3c(-c4ccc(Cl)cc4)nn4ncccc34)n2)ccc1Cl [GW829351] | 30 | 0 | 19 | 0 | 0 | 0 | 0 | 0 | 0 | 24
8 | CNc1nccc(-c2c(-c3ccc(F)cc3)ncn2CCCN2CCOCC2)n1 [SB-222516] | 0 | 1 | 93 | 7 | 12 | 15 | 6 | 48 | 15 | 10
9 | COc1ccc(-c2oc3ncnc(N)c3c2-c2ccc(OC)cc2)cc1 [SB-589132] | 70 | 52 | 2 | 0 | 4 | 0 | 15 | 0 | 18 | 0
10 | O=C(Nc1ccccc1F)NC1CCN(c2ccnc(Nc3ccc(F)cc3)n2)C1 (stereo not drawn) [GSK1379722] | 11 | 23 | 1 | 0 | 0 | 0 | 19 | 22 | 0 | 0
11 | Cc1ccc(NC(=O)c2cccc(C#N)c2)cc1-c1ccc(C(=O)Nc2ccncc2)cc1 [GSK1398463] | 82 | 0 | 6 | 0 | 0 | 1 | 31 | 19 | 19 | 36
12 | CN1CCC(n2cnc(-c3ccc(F)cc3)c2-c2ccnc(NC3CCNCC3)n2)CC1 [SB-229482] | 0 | 0 | 18 | 22 | 0 | 0 | 0 | 23 | 6 | 17
13 | CCC(CC)(CC)n1cnc2c(N)ncnc21 [SKF-97620] | 24 | 0 | 0 | 7 | 7 | 25 | 0 | 0 | 20 | 0
14 | CS(=O)(=O)CCNCc1nc(-c2ccc3ncnc(Nc4ccc(OCc5cccc(F)c5)c(Cl)c4)c3c2)cs1.Cl [GW583340] | 20 | 2 | 0 | 0 | 7 | 17 | 12 | 20 | 16 | 99.9
15 | Cl.O=S(=O)(c1cccc(F)c1)c1ccc(Nc2ncnc3cc(Br)sc23)cc1Cl [GSK306886] | 0 | 0 | 15 | 0 | 9 | 0 | 7 | 0 | 14 | 99.2
16 | Clc1cc(Nc2ncnc3cc[nH]c23)ccc1OCc1ccccn1 | 0 | 40 | 0 | 9 | 48 | 20 | 0 | 17 | 17 | 99.9
17 | Oc1ccc2ncnc(Nc3ccc(OCc4ccccc4)cc3)c2c1 [GI262866] | 7 | 11 | 0 | 0 | 0 | 0 | 16 | 0 | 18 | 100

Row | Structure (SMILES) | %Inh (DDR2) [%] | %Inh (DLK) [%] | %Inh (DMPK2) [%] | %Inh (DMPK) [%] | %Inh (DRAK1) [%] | %Inh (DRAK2) [%] | %Inh (DYRK1A) [%] | %Inh (DYRK1B) [%] | %Inh (DYRK2) [%] | %Inh (EGFR) [%]
18 | CC(C)(C)OC(=O)NC1CCCN(c2cc(-c3ccc4c(N)n[nH]c4c3)nc(N)n2)C1 (stereo not drawn) [GSK2286096] | 0 | 2 | 0 | 0 | 96.3 | 0 | 14 | 100 | 80 | 27
19 | O=C(c1ccc(-c2cc(-c3c[nH]nc3-c3ccccn3)ccn2)cc1)N1CCCC1 [GW792479] | 24 | 0 | 0 | 0 | 0 | 10 | 0 | 0 | 0 | 27
20 | Nc1nc(-c2ccc3c(N)n[nH]c3c2)cc(N2CCC[C@@H](C(=O)Nc3ccccc3)C2)n1.O=C(O)C(F)(F)F.O=C(O)C(F)(F)F [GSK2288359] | 7 | 0 | 15 | 0 | 55 | 0 | 0 | 14 | 32 | 24
21 | Cc1cc(N2CCC(NS(=O)(=O)c3ccc(F)cc3)CC2)nc(Nc2cccc(C#N)c2)n1.O=C(O)C(F)(F)F [GSK1653537] | 7 | 47 | 0 | 0 | 3 | 0 | 32 | 97.7 | 5 | 50
22 | Cn1cc(-c2ccc3c(c2)CCN3C(=O)Cc2cccc(C(F)(F)F)c2)c2c(N)ncnc21 [GSK2606414] | 74 | 23 | 0 | 30 | 3 | 0 | 16 | 0 | 27 | 20
23 | Fc1ccc(-c2ncn(CCCNCc3ccccc3)c2-c2ccncc2)cc1 | 3 | 0 | 55 | 3 | 0 | 0 | 22 | 22 | 10 | 17
24 | NC(=O)c1sc(-n2cnc3ccccc32)cc1OCc1ccccc1F [GSK1024306] | 25 | 38 | 0 | 0 | 4 | 0 | 4 | 0 | 17 | 84
25 | O=c1cc(N2CCOCC2)nc2n(Cc3cccc(Cl)c3)ccn12 [GSK2296823] | 0 | 0 | 0 | 0 | 0 | 0 | 28 | 0 | 9 | 20
26 | CC(C)(C)c1ccc(-n2cnc3c(N)ncnc32)cc1 [SKF-97263] | 13 | 0 | 0 | 0 | 85 | 5 | 15 | 21 | 3 | 38
27 | Nc1n[nH]c2nnc(-c3ccccc3)cc12 [SB-517389] | 7 | 0 | 0 | 0 | 0 | 0 | 72 | 92.4 | 57 | 34
28 | CSc1ccc(NC2=C(c3ccccc3Cl)C(=O)NC2=O)cc1 [SB-342411] | 0 | 0 | 0 | 0 | 0 | 0 | 67 | 78 | 3 | 18
29 | CSc1nn2c(=O)cc(N3CCOCC3)nc2n1Cc1cccc(Cl)c1Cl [GSK2347225] | 0 | 100 | 16 | 12 | 4 | 0 | 19 | 23 | 8 | 39
30 | CNc1nccc(-c2c(-c3ccc(F)cc3)ncn2C2CCN(C)CC2)n1 [SB-222903] | 58 | 0 | 21 | 1 | 0 | 0 | 0 | 0 | 0 | 8
31 | Fc1cccc(COc2ccc(Nc3ncnc4cc[nH]c34)cc2Cl)c1 | 0 | 0 | 16 | 1 | 55 | 6 | 8 | 25 | 22 | 100
32 | Cn1ccc2ncnc(Nc3ccc(Oc4cccc(Cl)c4)c(Cl)c3)c21 | 4 | 0 | 5 | 0 | 4 | 1 | 22 | 55 | 33 | 100
33 | Cc1ccc(C)c(NC(=O)NCCNc2ccnc(Nc3ccc(F)cc3)n2)c1 [GSK1379878] | 15 | 38 | 0 | 0 | 5 | 3 | 0 | 1 | 3 | 10

Source: publication PMC5540273 (PLoS ONE, 2017)
